Reference: PubChem BioAssay AID493197 (Broad Institute, 2011)
Measured potencies and affinities stand elsewhere. Records with an inconclusive call do not appear. A number with no mark means an inactive call. How the calls were made is not given here.

Assay: growth inhibition of intracellular Trypanosoma cruzi, dose response, cell-based, plate reader, dry powder, set 3 (AID 493197)
Details: intracellular Trypanosoma cruzi in host cells; series mostly up to 19.5 µM; activity change, negative = inhibition: at the top concentration

| SMILES | activity change, negative = inhibition |
| --- | --- |
| CCCNC(=O)C1(C)CCN(C(=O)Cc2ccc(OC)c(OC)c2)C1 (configuration not stated) | -38.6% |
| COc1ccc(CN2CCC(C(=O)NC3CCCC3)CC2)cc1OC | -40.9% |
| CCCNC(=O)C1(C)CCCN(C(=O)Cc2ccc(OC)c(OC)c2)C1 (configuration not stated) | 24.1% |
| COCCNC(=O)C1(C)CCCN(C(=O)c2ccc(OC)c(OC)c2)C1 (configuration not stated) | -1.31% |
| COc1ccc(CCNC(=O)C2CCCCC2)cc1OC | -18% |
| CCNC(=O)C1(C)CCN(C(=O)c2ccc(OC)c(OC)c2)C1 (configuration not stated) | -4.33% |
| COc1ccc(CCN2CC(C(=O)NCc3ccc(F)cc3)CC2=O)cc1OC (configuration not stated) | -13.9% |
| COCCNC(=O)C1(C)CCCN(C(=O)c2cc(OC)c(OC)c(OC)c2)C1 (configuration not stated) | 14.9% |
| CCNC(=O)C1CCCN(C(=O)c2cc(OC)c(OC)c(OC)c2)CC1 (configuration not stated) | -5.26% |
| CCCNC(=O)C1(C)CCCN(C(=O)c2ccc(OC(F)F)cc2)C1 (configuration not stated) | 1.44% |
| COc1cc2c(cc1OC)C(C)N(CCC(N)=O)CC2 (configuration not stated) | -16.1% |
| CCNC(=O)C1(C)CCCN(C(=O)Cc2ccc(OC)c(OC)c2)C1 (configuration not stated) | 19.3% |
